The record followed here is PubChem BioAssay (NCATS).

SMILES strings stand for the structures. Unmarked numbers belong to inactive results. Inconclusive results are not listed. The source made the active and inactive calls. The call rests on the fitted dose curve; in most records, active means well fitted curve in the direction sought with a large enough effect; inconclusive means small, poorly fitted or top-dose-only effect, or another doubt; inactive means no such curve, though single readings can be large; an effect the other way counts as inactive or inconclusive. *1 amine or outer side, *2 acyl side, *3 side chain or, on linkers, in order; H or OH if unused. Where a SMILES comes first, the peptide text is derived from it. [ ]: non-standard residue; d: D form. X7 = O=C([C@@H](CC(O)CCl)O[*:1])[*:2]; aIle = CC[C@@H](C)[C@H](N)C(=O)O; NMeV = CN[C@H](C(=O)O)C(C)C; NMeA = CN[C@@H](C)C(=O)O; βAla = NCCC(=O)O

The subject of assay [1] is Zika virus NS2B-NS3 protease (linked construct). Briefly: Primary screen NINDS Rhodamine qHTS for Zika virus inhibitors (AID 1347160). Further: nearly all actives have a fitted effect of over 55% in size. The method in brief:
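Purified NS2B-NS3 protease with the NS2B hydrophilic domain joined by a flexible linker (25 nM) in 10 mM Tris-HCl pH 8.0, 0.01% Tween 20, preincubated 15 min at RT with compound; Rhodamine110 peptide substrate 1.5 µM; fluorescence change over 15 min; 4-parameter Hill fit.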
For orientation: In qHTS, concentration-response curves come from the screen itself.

Assay [2] has as its target Calcium and integrin-binding protein 1 (Homo sapiens) (UniProt Q99828). The experiment in a line: Primary qHTS for Identification of Calcium Integrin Binding Protein 1 (CIB1) Competitor (AID 1508620).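 Further: GST tagged CIB1 binding a fluorescein labelled alphaIIb integrin peptide tracer; top concentration of the series differs between compounds; on the % scale 0 is the no-effect control and ±100 the full control effect.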 An outline of the steps: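 Fluorescence polarization competition: CIB1-GST (1 uM final) preincubated with compound 15 min at room temperature, then FITC-labeled alphaIIb peptide (100 nM final) added for another 15 min. Polarization read at Ex 480/Em 540.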

Assay [3] is described as follows: Primary qHTS for inhibitors of nuclear receptor binding SET domain protein 2 (NSD2) in an isogenic RCH-ACV NSD2 p.E1099K mutant (9B) (AID 1645876). Further: nearly all actives have a fitted effect of over 70% in size. Further: potency means the concentration at half of the fitted maximal effect.
Assay [4] has as its target Glutathione peroxidase 1 (Homo sapiens) (UniProt P07203). The experiment in a line: Primary qHTS Assay for Inhibitors of Recombinant Selenoprotein Glutathione Peroxidase 1 (GPX1) (AID 1845191). Further: nearly all actives have a fitted effect of over 65% in size. The method in brief:
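Recombinant GPX1 (10 nM final) was preincubated with compound for 30 min at room temperature, then reacted with 1 mM GSH, 0.5 mM CHP, 0.5 mM NADPH and 100 nM glutathione reductase; NADPH fluorescence (340/450 nm) was read at 0 and 15 min.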

The target of assay [5] is Phospholipid hydroperoxide glutathione peroxidase GPX4 (Homo sapiens) (UniProt P36969). Briefly: Primary qHTS Assay for Inhibitors of Recombinant Selenoprotein Glutathione Peroxidase 4 (GPX4) (AID 1845192). Further: nearly all actives have a fitted effect of over 65% in size. An outline of the steps: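 GR-coupled readout: 100 nM GR, 1 mM GSH, 0.5 mM NADPH; NADPH fluorescence (ex 340/em 450 nm) read at t=0 and after 15 min RT. GPX4 200 nM, preincubated 30 min with compound; substrate 0.5 mM CHP.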

Assay [6] concerns the target Luciferin 4-monooxygenase (Photinus pyralis) (UniProt P08659). Briefly: Primary firefly luciferase (FLuc) qHTS assay for identification of artifact compounds. (AID 1845220). Further: nearly all actives have a fitted effect of over 60% in size. Particulars: outcome: dose series up to 54.1 µM unless noted. An outline of the steps: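 In this counter-screen for luciferase artifacts, test compounds met substrate (10 uM each luciferin and ATP) before 10 nM enzyme started the reaction. Light output was measured 5 min later.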

Assay [7] can be described thus: Primary fluorescence-based thiol-reactive (MSTI) qHTS assay for identification of artifact compounds. (AID 1845221). Further: nearly all actives have a fitted effect of over 65% in size. Further: potency means the concentration at half of the fitted maximal effect. The method in brief:
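One-hour, room-temperature, dark incubation of compound with 4 uM MSTI in PBS (pH 7.4, 2% DMSO) precedes a fluorescence read at 525 nm excitation, 598 nm emission; Hill-equation fitting yields concentration-response values.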

Assay [8] relates to Nanoluciferase (engineered Oplophorus gracilirostris luciferase). Briefly: Primary Nanoluciferase (NLuc) qHTS assay for identification of artifact compounds. (AID 1845222).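 Further: NLuc secreted into diluted conditioned medium of S16 cells; 0% = DMSO and -100% = no enzyme.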 The method in brief: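 Using secreted nanoluciferase in S16 culture medium (0.22 um filtered, 1:55 dilution), compounds were preincubated 15 min at RT. Signal was generated with Nano-Glo reagent (1:100) over 5 min.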

In the next assay the test system is CRL-7250. The experiment in a line: Cytotoxic Profiling of Annotated Libraries Using Quantitative High-Throughput Screening (AID 1296008). Further: nearly all actives have a fitted effect of over 60% in size. Further: potency means the concentration at half of the fitted maximal effect. On max response: on the % scale 0 is the no-effect control and ±100 the full control effect. The following applies: Five cell lines viability, CellTiter-Glo ATP luminescence, 48-72 h; max response: hits give low values. An outline of the steps: (§1)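 Compounds were pin-transferred onto cells and incubated 48 or 72 hr at 37 degree Celsius, 95% humidity. CellTiter-Glo was added, plates sat 10 min at room temperature, then ATP-coupled luminescence was imaged as the viability read-out.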

Another assay deals with HEK293. The assay is described as above. Particulars: Five cell lines viability, CellTiter-Glo ATP luminescence, 48-72 h; max response: hits give low values. The method in brief:
as §1
(In general: ATP-based viability assays read luminescence as a measure of living cells.)

The subject of another assay is HaCat. Described as above. Particulars: Five cell lines viability, CellTiter-Glo ATP luminescence, 48-72 h; max response: hits give low values. The method in brief:
as §1

The subject of another assay is NIH3T3. The description is as above. Particulars: Five cell lines viability, CellTiter-Glo ATP luminescence, 48-72 h; max response: hits give low values. An outline of the steps: as §1
In the next assay the test system is C33A. Briefly: Primary qHTS to identify gynecologic anti-cancer compounds using libraries of approved drugs and bioactive compounds (AID 1345084). Further: nearly all actives have a fitted effect of over 55% in size. Further: potency means the concentration at half of the fitted maximal effect. Particulars: Gynecologic cancer cell panel viability, ATPlite luminescence, 48 h; series mostly up to 57.5 µM. An outline of the steps: (§2)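 In this quantitative HTS, cell killing is estimated from loss of ATP-dependent luciferase light. Cells see five compound concentrations over a 48 h exposure.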

The test system of another assay is Es-2. The assay is described as above. Particulars: Gynecologic cancer cell panel viability, ATPlite luminescence, 48 h; series mostly up to 57.5 µM. An outline of the steps:
as §2

Another assay concerns Hek293T. The assay is described as above. Particulars: Gynecologic cancer cell panel viability, ATPlite luminescence, 48 h, control line for the selectivity index; series mostly up to 57.5 µM. The method in brief:
as §2

Another assay deals with OV90. The assay is described as above. The following applies: Gynecologic cancer cell panel viability, ATPlite luminescence, 48 h; series mostly up to 57.5 µM. The method in brief: as §2
The test system of a further assay is Tov-21-G. Described as above. Particulars: Gynecologic cancer cell panel viability, ATPlite luminescence, 48 h; series mostly up to 57.5 µM. An outline of the steps:
as §2

In a further assay the test system is Tov112D. The description is as above. Particulars: Gynecologic cancer cell panel viability, ATPlite luminescence, 48 h; series mostly up to 57.5 µM. An outline of the steps:
as §2

A further assay has as its system CASKI. The description is as above. Particulars: Gynecologic cancer cell panel viability, ATPlite luminescence, 48 h; series mostly up to 57.5 µM. The method in brief: as §2
The next assay has as its system PA-1. The description is as above. Particulars: Gynecologic cancer cell panel viability, ATPlite luminescence, 48 h; series mostly up to 57.5 µM. The method in brief:
as §2

Sequence of Glutathione peroxidase 1 (Homo sapiens) (P07203 whole entry, looked up): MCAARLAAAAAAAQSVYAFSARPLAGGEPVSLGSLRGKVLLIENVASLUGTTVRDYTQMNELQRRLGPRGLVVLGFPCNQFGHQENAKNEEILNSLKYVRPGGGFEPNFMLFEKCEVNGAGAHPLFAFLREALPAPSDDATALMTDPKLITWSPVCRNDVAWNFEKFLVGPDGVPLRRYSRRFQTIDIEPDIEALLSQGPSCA
Sequence of Calcium and integrin-binding protein 1 (Homo sapiens) (Q99828 whole entry, looked up): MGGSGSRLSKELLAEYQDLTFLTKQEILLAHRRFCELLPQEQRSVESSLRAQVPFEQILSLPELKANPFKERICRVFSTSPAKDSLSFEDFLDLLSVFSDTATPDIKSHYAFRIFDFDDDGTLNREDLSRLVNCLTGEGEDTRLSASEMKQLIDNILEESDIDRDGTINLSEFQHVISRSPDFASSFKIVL
Sequence of Phospholipid hydroperoxide glutathione peroxidase GPX4 (Homo sapiens) (P36969 whole entry, looked up): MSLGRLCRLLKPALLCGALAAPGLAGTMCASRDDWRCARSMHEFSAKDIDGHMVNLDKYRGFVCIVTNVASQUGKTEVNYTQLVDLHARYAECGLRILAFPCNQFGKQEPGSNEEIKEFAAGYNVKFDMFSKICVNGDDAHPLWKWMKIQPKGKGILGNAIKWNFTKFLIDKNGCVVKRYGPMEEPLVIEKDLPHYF

Take `COC1C(O)C(C)OC(OC2C(CO)O[C@@H](O[C@@H]3CC4CCC5C(CC[C@]6(C)[C@@H](C7=CC(=O)OC7)CC[C@]56O)[C@@]4(C)[C@H](OC(C)=O)C3)C(O)C2O)C1O` (stereo partly drawn): the Potency entry in assay [1], in [2], in assay [4], in [5], in assay [7] and in [8] was “inactive” each time. In the assay with OV90, the Potency entry was “inactive”. The Potency in assay [3] was 2.16 µM (active); with CRL-7250 it was 2.17 µM (active); with HEK293, 2.43 µM (active); in the assay on HaCat, 4.32 µM (active); in the assay on C33A it was 3.55 µM (active); with Es-2, 6.31 µM (active). Also, the Potency with Hek293T is 3.55 µM (active); in the assay with Tov-21-G, 3.55 µM (active); with Tov112D, 2.82 µM (active). The outcome in assay [6] is “inactive [at 25.7 µM]”. Further, the compound was called inactive in the assay on NIH3T3.
Take `CCC1NC(=O)C2C(Cl)C(Cl)CN2C(=O)C(CC)NC(=O)CC(c2ccccc2)NC(=O)C(CO)NC1=O` (stereo not drawn): the Potency result (in assay [4]; in assay [5]; in assay [8]; in the assay with C33A; with CASKI; in the assay on Es-2) was “inactive” throughout. For the same compound, the Potency entry in the assay on Hek293T, with OV90, in the assay with PA-1 and in the assay on Tov112D was “inactive” each time. In assay [7], the Potency is 2.32 µM (active). Also, the max response is 2.35% in the assay on CRL-7250 and -1.56% in the assay on HEK293. Further, the outcome in the assay on HaCat and in the assay on NIH3T3 was inactive.
Take `CC[C@@H](C)[C@@H]1NC(=O)[C@@H]2CCCN2C(=O)[C@@H](CC(O)CCl)OC(=O)CCNC(=O)[C@H](C)N(C)C(=O)[C@H](C(C)C)N(C)C1=O` (stereo partly drawn) (cyclo([NMeA][βAla][X7]P[aIle][NMeV])): the Potency entry (in assay [1]; in [4]; in assay [5]; in [7]; in assay [8]; in the assay on CASKI) was “inactive” throughout. The Potency result in the assay with Tov-21-G was “inactive”. Also, the Potency in assay [3] was 0.608 µM (active); with CRL-7250 it was 0.968 µM (active); in the assay on HEK293, 0.685 µM (active); in the assay with NIH3T3 it was 2.43 µM (active); in the assay with C33A it was 4.47 µM (active); in the assay with Es-2, 4.47 µM (active). The figures for the Potency in the assay on OV90, with PA-1 and in the assay on Tov112D were 0.447 µM (active), 1 µM (active) and 3.55 µM (active), respectively. Also, the outcome in assay [6] was “inactive [at 25.7 µM]”. Besides, the max response with HaCat was -21.3%.
As to `N#Cc1cn([C@@H]2O[C@H](CO)[C@H](O)[C@@H]2O)c2ncnc(N)c12`, the Potency result in assay [1], in assay [4], in [5] and in assay [8] was “inactive” in each case. Moreover, the Potency is 0.0129 µM (active) in assay [3]; 0.058 µM (active) with CRL-7250; 0.0461 µM (active) with HEK293; 0.092 µM (active) with HaCat; 0.282 µM (active) in the assay on CASKI; 0.316 µM (active) with Tov112D.
On to `CC(=O)O[C@H]1CC[C@@]2(CI)C(=CC[C@@H]3[C@@H]2CC[C@]2(C)C(=O)CC[C@@H]32)C1`, for which the Potency result in [1], in assay [2], in assay [4], in assay [5], in assay [7] and in [8] was “inactive” in each case. In addition, the Potency entry in the assay with C33A, in the assay with CASKI, in the assay with Es-2, in the assay on Hek293T, in the assay with OV90 and in the assay with PA-1 was “inactive” in each case. Also, the Potency entry with Tov-21-G and in the assay with Tov112D was “inactive” each time. Further, the result with CRL-7250 and with HaCat was inactive. Also, the max response with HEK293 was -18.2%; in the assay on NIH3T3, 0.959%.
For the compound `C[C@]12CC[C@H](O)C[C@@H]1CC[C@@H]1[C@@H]2CC[C@]2(C)C(=O)CC[C@@H]12`, the Potency result in assay [1], in [2], in assay [3], in assay [4], in [5] and in [7] was “inactive” throughout. For the same compound, the Potency result (in assay [8]; with C33A; in the assay with CASKI; in the assay with Es-2; in the assay on Hek293T; in the assay with OV90) was “inactive” in each case. For the same compound, the Potency entry in the assay on PA-1, in the assay on Tov-21-G and in the assay with Tov112D was “inactive” each time. In [6], the call was inactive. For the same compound, the values for the max response with CRL-7250, in the assay with HEK293 and in the assay on NIH3T3 were -5.26%, -15.1% and -0.109%, respectively.
